40 molecules from PubChem BioAssay (Tox21) can be followed below.

Results filed as inconclusive are left out. Unmarked numbers belong to inactive results. Calls of active or inactive are those of the source. Calls follow the shape of the dose curve; as a rule, active = well fitted cell-killing curve with a large enough effect in the repeat runs; inconclusive = weak or mixed curves; inactive = flat fitted curve, though single readings scatter.
% is scaled to controls: 0 for no effect and ±100 for the full control effect.

A short description of the assay: qHTS RealTime-Glo MT Cell Viability Assay in HepG2 cells - 8 hour (AID 1224873). Also: nearly all actives have a fitted effect of over 55% in size. To be noted: RealTime-Glo luminescence; series mostly up to 76.8 µM. The source says: National Center for Advancing Translational Sciences [NCATS]
NIH Chemical Genomics Center [NCGC]
U.S. Environmental Protection Agency [EPA]
National Institutes of Environmental Health Sciences [NIEHS]
National Toxicology Program [NTP]
U.S. Food and Drug Administration [FDA]
Measure of cell viability is critical in the cell-base assay. Analysis of cell viability is necessary for the characterization of cell responses to cytotoxic drugs and environmental stress. A RealTime-Glo MT Cell Viability Assay to monitor cell viability in real time of continues cell culture during 40 hours of compound treatment was used to screen Tox21 10K library compounds in HepG2 cells. The RealTime-Glo MT Cell Viability Assay is a nonlytic, homogeneous, bioluminescent method to measure cell viability in real time using a simple, plate-based method. The assay involves adding NanoLuc luciferase and a cell-permeant prosubstrate to cells in culture. Viable cells reduce the proprietary prosubstrate to generate a substrate for NanoLuc luciferase. This substrate diffuses from cells into the surrounding culture medium, where it is rapidly used by the NanoLuc Enzyme to produce a luminescent signal. The signal correlates with the number of viable cells, making the assay well suited for cytotoxicity studies.
Tox21 Assay Protocol Summary:
The mixture of HepG2 cell suspension and reagents were dispensed at 600cells/6 ul/well in 1536-well tissue culture treated black solid bottom plates using a Multidrop dispenser. After the assay plates were incubated at a 37 C/5% CO2 incubator for 5 hours, 23 nL of compounds dissolved in DMSO, positive and negative controls was transferred to the assay plate by a pintool work station. The plates were incubated at 37 C for 40 hours. The luminescence intensity were measured at 0h, 8h, 16h, 24h, 32h and 40h time points using ViewLux plate reader during compound treatment.
With `COc1ccc(COC=O)cc1`, the molecule was classed as inactive.
Regarding `CC(C)c1ccc2oc3nc(N)c(C(=O)O)cc3c(=O)c2c1`, the result was inactive.
On to `Nc1[nH]c(=O)ncc1F`, for which the molecule was classed as inactive.
In the case of `CNC(=O)c1c(I)c(NC(=O)CCCCC(=O)Nc2c(I)c(C(=O)O)c(I)c(C(=O)NC)c2I)c(I)c(C(=O)O)c1I`, the result was inactive.
The same measure, in the same setting: under `Cc1cc(C)c(NC(=O)CN(CC(=O)O)CC(=O)O)c(C)c1Br` stands “inactive”; under `NC(=O)Nc1nc2ccccc2[nH]1`, “inactive”.
With `Cc1onc(-c2ccccc2)c1-c1ccc(S(N)(=O)=O)cc1`, the result was inactive.
As for `Oc1ccc2c(c1)OC[C@@H](N1CCC(O)(c3ccc(F)cc3)CC1)[C@H]2O`, the outcome was inactive.
`OCc1ccccn1`: the call was inactive.
In the case of `C(=C(c1ccccc1)c1ccccc1)c1ccccc1`, the outcome was inactive.
Same read-out and setting: with `NC(N)=NS(=O)(=O)c1ccc(N)cc1` the entry was “inactive”; with `NC(CS)C(=O)O` (stereo not given), “inactive”.
For `CC(=O)N[C@@H](CCC(N)=O)C(=O)O`, the outcome was inactive.
For `N[C@@H](CS)C(=O)O`, the call was inactive.
On to `FC(F)(F)C(F)(F)C(F)(F)C(F)(F)C(F)(F)C(F)(F)C(F)(F)C(F)(F)C(F)(F)C(F)(F)F`, for which the viability change, negative = cytotoxic is 3.63% [at 6.97 µM].
In the case of `CCCCCN(CCCCC)C(=O)C(CCC(=O)O)NC(=O)c1ccc(Cl)c(Cl)c1` (stereo not given), the molecule was called inactive.
On to `CCn1cc(C(=O)O)c(=O)c2cc(F)c(N3CCN(C)CC3)cc21`, for which the viability change, negative = cytotoxic was 2.21% [at 15.8 µM].
`CCCC(C)CO` (stereo not given): the call was inactive.
As to `O=C(O)c1ccc[n+]([O-])c1`, the result was inactive.
In the case of `CCN(CC)C(=O)c1ccc(O)c(OC)c1`, the outcome was inactive.
Turning to `O=S(=O)(O)c1ccccc1O`, the molecule was classed as inactive.
Still for that read-out and setting: with `COc1ccc(NC(C)=O)cc1` the entry was “inactive”; with `C=CC(=O)OCCCCCC`, “inactive”.
`NCCNC(=O)c1ccc(Cl)cn1`: the call was inactive.
For the molecule `Cc1ccccc1Br`, the molecule was called inactive.
As for `CC(O)CN(CCCN(C)C)CCCN(C)C` (stereo not given), the call was inactive.
Regarding `Cc1ccc(N)cc1[N+](=O)[O-]`, the outcome was inactive.
Take `CC(=O)NC(Cc1ccccc1)C(=O)O` (stereo not given): the result was inactive.
On to `O=C(O)/C=C/c1ccc(/C=C/C(=O)O)cc1`, for which the molecule was classed as inactive.
Turning to `CCC(=O)/C=C/c1ccc(OC)cc1`, the molecule was classed as inactive.
In the case of `CCN1CCCC1CNC(=O)c1cc(S(N)(=O)=O)ccc1OC` (stereo not given), the call was inactive.
For `COc1cccc(OC)c1`, the result was inactive.
For `CC(C)(C)CC(C)(C)N`, the outcome was inactive.
On the same count and under the same terms, with `C#CC(O)C(CC)CCCC` (stereo not given) the entry was “inactive”.
With `CC(C)=CC(=O)O`, the molecule was classed as inactive.
With `CC/C=C\CCCCO`, the molecule was called inactive.
As for `c1ccc2cnncc2c1`, the call was inactive.
Turning to `CSc1nc(NC2CC2)nc(NC(C)(C)C)n1`, the molecule was called inactive.
Still for that read-out and setting: with `O=c1[nH]c(=O)n([C@H]2O[C@H](CO)[C@@H](O)[C@@H]2O)cc1/C=C\Br` the entry was “inactive”; with `CC1=CCC2C(C1)C2(C)C` (stereo not given), “inactive”.
